Assay results published in ChEMBL document CHEMBL3988442, “University of Dundee, Small-Polar-MMV Screening Library” (2021).
Screen size: about 48,000 compounds; about 13,000 (27%) showed an effect of 50% or more. The list shows a part of the results.

The compounds below were run on Wolbachia pipientis (assay: Anti-Wolbachia Cell-Based Screen). Conditions: 5 µM.
Assay type: functional
Design: scale not given: in the data most compounds retested in dose-response had high values

Row | SMILES | Percent Effect [%]
1 | Cc1nccn1-c1ccc(CN2CC3C[C@@H](O)CN3C[C@@H]2C)cc1 (some centres undefined) | 108
2 | Cc1c(I)cccc1C(=O)NCc1nnc[nH]1 | -11.57
3 | CC(C)CC(C)N(C)Cc1nnc(-c2ccco2)o1 (centres undefined) | 9.065
4 | CCCNC(=O)c1ccc(NC(=O)NC(C)c2ccccn2)cc1 (centres undefined) | -5.222
5 | N#Cc1ccc(C(=O)N2CCC(c3ncc[nH]3)CC2)cn1 | 118.6
6 | CCc1csc(C2CCCN(C(=O)c3ccc4[nH]nnc4c3)C2)n1 (centres undefined) | 100.2
7 | O=C(NC1CCCC1)c1nc2c(o1)CN(CCO)C2 | 4.983
8 | COc1ccc(-n2nc(C(C)C)nc2Cn2cncn2)cc1 | 2.008
9 | O=C(NCC1CC1)[C@@H]1CCO[C@@H]2CCN(CCc3ccccc3)C[C@H]21.O=C(O)C(F)(F)F | 103.2
10 | CCCn1cc(Cl)c(C(=O)N2C[C@@H](O)[C@H](Oc3ccccc3)C2)n1 | 77.97
11 | COCC(=O)N1CCN(Cc2nnc(C(C)(C)C)o2)CC1 | -20.23
12 | CCC1=N[C@@]2(CC[C@@H]3CN(C(=O)NCC(C)C)C[C@@H]32)C(=O)N1CC(C)C | -11.82
13 | CC1=N[C@@]2(CC[C@@H]3CN(C(=O)NCC(C)C)C[C@@H]32)C(=O)N1CC(C)C | 8.203
14 | CSCc1nc(C(C)(C)NC(=O)OC(C)(C)C)no1 | 6.132
15 | COCC(NC(=O)NCc1sc(C)nc1C)c1ccco1 (centres undefined) | -12.64
16 | CC(C)c1ocnc1C(=O)NC(c1nnc2n1CCNCC2)C(C)C (centres undefined) | 15.04
17 | O=C(c1ccc(-n2cnnc2)cc1Cl)N1CCCC(O)(CO)CC1 (centres undefined) | 1.549
18 | CN(CCCO)Cc1cc(Cl)ccc1OCC(O)CN1CCCCCC1 (centres undefined) | 86.94
19 | Cc1ccc(CN(C)C)cc1NC(=O)C1CC=CC1 | -13.67
20 | CNc1nc(C2CCCCN2C(=O)C(C)(C)OC)nc2c1CN(C)CC2 (centres undefined) | 100.3
21 | c1cncc(-c2ccnn2CN2CCC3(CC2)OCCO3)c1 | -11.32
22 | CC(O)CN1CCN(C(=O)CN(C)c2cnccn2)CC1 (centres undefined) | -17.8
23 | N#Cc1cccc(N2CCCC3(C2)CN(c2nncs2)CCO3)c1 (centres undefined) | -22.42
24 | Cc1c(Br)cccc1C(=O)NCC1CCCNC1.Cl (centres undefined) | 0.4435
25 | NC(=O)c1cc(NC(=O)N2CCCCCC2)ccc1F | -15.41
26 | Cc1nn(C)c(N2CCOCC2)c1CNCc1ccc(C(C)O)cc1 (centres undefined) | 111.2

Row | SMILES | Percent Effect [%]
27 | Cc1c(C2CCCN(C(=O)c3cccnc3)C2)n2c(nc1=O)CCC2 (centres undefined) | 104.3
28 | Cc1ccccc1Cc1cnc(NC(=O)C2CNC(=O)N2)s1 (centres undefined) | 1.413
29 | CCNc1ccnc(NC2CCN(CC(N)=O)CC2)n1 | 2.921
30 | O=C1CO[C@@H]2CN(C(=O)CCc3ccccc3)C[C@H]2N1 | -22.36
31 | O=C(NCC(O)c1ccc(Cl)s1)c1ccoc1 (centres undefined) | 3.126
32 | N#CCCN(Cc1ccco1)C(=O)CCCNC(=O)c1ccccc1 | 3.869
33 | CC[C@@H](c1ccccc1)n1c(CCN)n[nH]c1=O | 91.36
34 | CCC(=O)Nc1cccc(OCC(=O)N(C)Cc2ccon2)c1 | -42.8
35 | CC(C)(C)c1nc(CN2CCCC2CCc2ccccc2)no1 (centres undefined) | 0.152
36 | N[C@H]1CN(S(=O)(=O)N2CCCC2)C[C@@H]1c1ccccc1 | -9.902
37 | CN(C)S(=O)(=O)N1CCCC(c2cccc(Cc3ccc(Cl)cc3)n2)C1 (centres undefined) | 74.08
38 | Cc1nn(CC(C)C)c(N(C)C)c1CNCc1ccccc1CO | 116.8
39 | CC(C)CN(Cc1ccsc1)C(=O)CCCn1cncn1 | 5.825
40 | CC(C)=CCN1CCC2(CC1)c1ccccc1[C@@H](N1CCSCC1)[C@@H]2O | 17.95
41 | O=C(Nc1nnn[nH]1)c1ccc(-n2cccc2)c(F)c1 | -12.4
42 | O=C(Cc1ccccn1)N1CCN(C(=O)CC2CCCC2)CC1 | 111.6
43 | Cc1noc(C2CCCN(C(=O)c3cc(Cl)c(Cl)n3C)C2)n1 (centres undefined) | 3.125
44 | Cc1cc(C)n(-c2ccc(NCCNS(=O)(=O)c3ccccc3)nn2)n1 | 5.574
45 | Cn1nc(C(C)(C)C)cc1NC(=O)CSc1nnc[nH]1 | -11.13
46 | CN(C)C(=O)CO[C@H]1CN(Cc2ccc3c(c2)OCO3)[C@@H]2COC[C@H]12.O=C(O)C(F)(F)F | 108
47 | Cc1cc(CSCc2ccccn2)on1 | -5.175
48 | O=C(C1CCCC1)N1CC2(CCN(C3COC3)CC2)Cc2ccccc21 | 95.07
49 | CCc1ncc2c(n1)CN(C(=O)CNC(=O)C(C)C)C2 | -10.3
50 | Fc1ccc(-c2nnc(CNC3CCc4ncnn4C3)o2)cc1 (centres undefined) | -10.58
51 | CSCc1ccc(N2CCC(C(O)CC(C)C)CC2)nc1 (centres undefined) | -3.23
52 | CCC(CO)n1cnc2scc(C)c2c1=O (centres undefined) | 100.6

Row | SMILES | Percent Effect [%]
53 | Cc1ncccc1-c1cc2cccnc2n1CCCNC(=O)C(C)(C)C.Cl | 83.99
54 | Cn1cc(C[C@H]2[C@@H](O)CCN2C(=O)C2CCC2)cn1 | -13.15
55 | O=C(CN1CCS(=O)(=O)CC1)NC1CCOc2ccccc21 (centres undefined) | 5.265
56 | Cn1nc(-c2ccccc2NC(=O)c2cncc(Br)c2)ccc1=O | -4.851
57 | CNC(=O)C1(c2cnccn2)CCCN1C(=O)c1cccc(C)n1 (centres undefined) | 90.25
58 | CCOC(C)c1noc(CN2CCN(Cc3ccno3)CC2)n1 (centres undefined) | -9.724
59 | Cc1nsc(NC(=O)NC2(CN3CCCCC3)CCCCC2)n1 | 1.448
60 | CCc1ccc(CN2CC[C@H]3C[C@H](c4nnc(C)[nH]4)O[C@@H]3C2)o1.O=C(O)C(F)(F)F | -6.047
61 | C[C@]1(O)CN(Cc2cccc(C(=O)O)c2)CC[C@@H]1Oc1cccc(F)c1 | 113.2
62 | CCOc1ccc(Cl)c(C(=O)N2CCN(CC(C)(C)O)CC2)n1 | 117.3
63 | Cn1nc(CNC(=O)C2CCCC2)cc1C1CC1 | -4.336
64 | Cn1ccnc1CN1C(=O)CO[C@H]2CN(CCCc3ccccc3)C[C@H]21 | -23.58
65 | COCCn1ccnc1C1CCCN(C(=O)c2ccncc2F)C1 (centres undefined) | 0
66 | CCNC(=O)COc1ccc(C(=O)NC(C)CCc2ccco2)cc1 (centres undefined) | 6.867
67 | Cc1noc(OCc2ccc(C#N)cc2)n1 | 3.288
68 | CC(=O)NCCNCC1(O)CCCN(CCC2CCCCC2)C1=O (centres undefined) | -25.88
69 | CC(=O)c1ccc(Cl)c(Cl)c1OCC(=O)NCC(F)(F)F | -11.44
70 | Cn1ncnc1NCc1ccc(Cl)cc1 | 106
71 | COCc1ncc(CN(Cc2ccncc2)Cc2ccc(C)s2)cn1 | 12.8
72 | CC(Cn1ccnc1)NC(=O)NCCc1ccc2c(c1)OCCO2 (centres undefined) | 0.8239
73 | CCS(=O)(=O)N1CCC2(CC1)CCn1c(-c3cnn(C)c3)cnc12.O=C(O)C(F)(F)F | 2.009
74 | Cc1nc(C2CCCN2C(=O)COCc2ccccc2)no1 (centres undefined) | 102.7
75 | Cn1nc(Cn2cccn2)c2c1CN(Cc1ccsc1)C2.O=C(O)C(F)(F)F | -9.596
76 | COCCNC(=O)[C@@H]1CN(c2ncccn2)C[C@H]2OCC[C@H]21 | -43.81
77 | COc1cccc(-n2cc(-c3ccnc(N[C@@H](CO)C(C)C)n3)cn2)c1 | -10.41
78 | Cc1occc1C(=O)N(CCN(C)C)Cc1ccccn1 | -8.298

Row | SMILES | Percent Effect [%]
79 | CCn1ncc2c1C(COCC1CC1)N(C(=O)c1ccncn1)CC2.O=C(O)C(F)(F)F (centres undefined) | -5.083
80 | c1ccc(CN2CCc3ncnc(-c4cncnc4)c3CC2)nc1 | -4.171
81 | CCN(Cc1ccc(C)o1)C(=O)C(C)n1ccnc1C(C)C (centres undefined) | 103.3
82 | O=C(O)c1ccnc(-c2ccnc(COc3ccccc3Cl)n2)c1 | -33.61
83 | COCCn1c2c(ccc1=O)CC(N)CC2 (centres undefined) | -4.933
84 | Cc1noc(C)c1CN1CCn2cc(CNC(=O)C3CCC3)nc2C1.O=C(O)C(F)(F)F | -7.774
85 | CC(C)(O)CCc1cccc(C(=O)N2CCC[C@H]2CN2CCCC2)c1 | 96.29
86 | Cn1nnnc1SCCNC(=O)C1CCN(C(=O)C2CCC2)CC1 | 1.92
87 | COc1ccc(CCn2cnnc2[S+](C)[O-])cc1 (centres undefined) | -1.402
88 | Cc1cnn(CC2CN(Cc3csc(C(C)C)n3)CCO2)c1 (centres undefined) | 144.1
89 | COCc1noc(Cn2ccc3ncccc3c2=O)n1 | 1.423
90 | Cn1cc(CNc2ncnc3c2CCN(Cc2ccsc2)CC3)cn1 | 1.057
91 | CC(C)c1nnc2n1CCN(C(=O)c1ccccc1OCC1CC1)C2 | -3.948
92 | CCC1(c2ccc(NS(=O)(=O)N(C)C)cc2)CCC(=O)NC1=O (centres undefined) | 138.3
93 | CC(C)c1ncc(CN2C[C@@H](CN3CCCCC3)[C@@H](CO)C2)cn1 | -5.957
94 | c1cc(CCN2CCCC2CN2CCCCC2)ccn1 (centres undefined) | 39.01
95 | Cc1cc(C)n(CC2CCCN2C(=O)Cc2cn3ccsc3n2)n1 (centres undefined) | 5.291
96 | CC(C)OC(=O)N1CCC(c2nnc(Cn3ccnc3)n2C)CC1 | 96.34
97 | Cc1cc(NCc2cc3n(n2)CCCN(S(C)(=O)=O)C3)ncn1 | -6.593
98 | CN(C)C(=O)NCC1CC2(CO1)CN(c1nncs1)C2 (centres undefined) | 109.2
99 | CC(C)n1cnnc1CN(C)C(=O)c1cc(COc2ccccc2)[nH]n1 | -4.684
100 | CCc1nnsc1C(=O)NC(CC(C)C)C(=O)OC (centres undefined) | -4.538
101 | O=C(NCC(F)(F)C(F)F)c1ccncc1 | -18.96
102 | Cc1cc(C2CCCN2Cc2ccc(S(=O)(=O)N(C)C)o2)on1 (centres undefined) | 125.1
103 | Cc1ccc(C(=O)N2CC[C@H](Oc3cccnc3C)[C@@H](O)CC2)s1 | 123.3
104 | CN(Cc1ccccn1)C(=O)[C@]12COC[C@H]1CN(Cc1cnn(C)c1)C2 | -17.57
